Data from PubChem BioAssay.
Unmarked numbers belong to inactive results. The source made the active and inactive calls.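 How the source made its calls, unless noted: active means inhibition above 50%; inactive means the rest.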

assay: antimalarial activity against Dd2 strain (AID 2302;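 active means growth inhibition above 50% at the single 2 µM test dose, taken to imply half-maximal potency below 2 µM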;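 further: 0% = DMSO untreated growth and 100% = chloroquine plus artemisinin killed control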); details: P. falciparum Dd2 in RBCs, LDH growth readout, 72 h; at 2 µM; stronger effect = higher value

| Structure (SMILES) | growth inhibition |
| --- | --- |
| COc1ccc2nccc(N3CCN(CCNCc4ccc5c(n4)NC(=O)CO5)CC3)c2n1 | 12% |
| CN(C)C(=O)c1cc(CNCc2ccccc2)ccc1-c1cccc(CNCc2ccc(-c3ccccc3)cc2)c1 | 12% |
| COC(=O)c1cccc(CNCc2cccc(-c3cccc(-c4nc5ccc(C(F)(F)F)cc5[nH]4)c3)c2)c1 | 69% (active) |
| CC[C@H](C)CNC(=O)c1cncc(-c2ccc(CNCCCc3ccccc3)cc2)c1 | 99% (active) |

assay: HepG2 cytotoxicity, primary screen, cytotoxicity control for P. falciparum antimalarial project, cell-based, ATP luminescence (AID 2303); details: HepG2 viability, 24-48 h, at 10 µM, stronger effect = higher value;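 further: 0% = DMSO wells and 100% = digitonin-killed cells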

| Structure (SMILES) | inhibition |
| --- | --- |
| c1cncc(Oc2ccc(Nc3ccnc4cc(-c5cccc(CN6CCCCC6)c5)ccc34)cc2)c1 | 33% |
| CCCC(C)NC[C@@H](O)[C@H](Cc1ccccc1)NC(=O)c1cc(C2CCCC2)cc(N2CCCCS2(=O)=O)c1 (some centres undefined) | 8% |
| O=C(Nc1ccc(Cl)cc1)Nc1cccc(-c2ccc(-c3nc4ccccc4[nH]3)cc2)c1 | 19% |
| CC(=O)c1ccc(NC(=O)Nc2ccc(N(C)c3ccnc(NC4CC4)n3)cc2)cc1 | 59% (active) |
| CCOc1c(N2CCN(CCCCNC(=O)c3ccc(NC(=O)c4ccc(Cl)cc4)cc3)CC2)ccc2ccccc12 | 18% |
| CCCCc1cc(NCc2ccncc2)nc(Nc2ccc(C)cc2)n1 | 7% |
| Cc1ccc(F)c(C(=O)Nc2cccc(-c3nn4ccccc4c3-c3ccnc(Nc4cccc(F)c4)n3)c2)c1F | 35% |
| O=C(CSc1ccccn1)Nc1c(F)cccc1F | -2% |
| Cc1cccc2[nH]c(-c3ccc(-c4ccc(NC(=O)Nc5ccc(Cl)c(Cl)c5)cc4)s3)nc12 | 100% (active) |
| O=c1ccc2ncc(Cl)c3c2n1CC3CN1CCC(NCc2cc3c(cn2)OCCO3)CC1 (centres undefined) | 27% |
| Cc1cc(-c2nc3cncc(-c4cccc(CN5CCCC5Cc5cccnc5)c4)c3n2C)nn1C (centres undefined) | -7% |
| C=C[C@]1(C)C[C@@H](OC(=O)NC(=O)C2CCN(C(=O)CSc3ccccc3)CC2)[C@]2(C)[C@H](C)CC[C@]3(CCC(=O)[C@H]32)[C@@H](C)[C@@H]1O | -3% |
| COc1ccc2c(c1)[nH]c1c(/C=C/c3ccc([N+](=O)[O-])cc3)nccc12 | 4% |
| CN1CCN(CCCN(Cc2cccc(-c3ccc(CNCc4ccc5c(c4)OCO5)cc3)c2)C(=O)CCC2CCCC2)CC1 | 91% (active) |
| Cc1cc(N[C@@H](Cc2ccccc2)C(=O)NCc2cccc(F)c2)nc(NCCc2cccnc2)n1 | 18% |
| O=S(=O)(c1cc(Cl)c(Cl)cc1Cl)N1CCCCC(c2ccc(C(F)(F)F)cc2)=N1 | 9% |
| COc1ccc(CCn2c(=N)c(C(=O)NCc3ccc(C)cc3)cc3c(=O)n4ccccc4nc32)cc1 | 13% |
| FC(F)(F)c1cccnc1N1CCC(Nc2nc3ccc(Cl)cc3[nH]2)CC1 | 32% |
| CCOc1cccc2nc(NCCCNCc3ccc(Cl)c(Cl)c3)cc(NCCCNCc3ccc(Cl)c(Cl)c3)c12 | 96% (active) |
| O=[N+]([O-])c1ccc2ncnc(Nc3ccc(F)c(Cl)c3)c2c1 | -1% |

| Structure (SMILES) | inhibition |
| --- | --- |
| O=C(NCc1ccc(F)cc1)Nc1ccc(-c2cccc(-c3nc4ccc(F)cc4[nH]3)c2)cc1 | 31% |
| Clc1ccc(-c2ccc(C=NNc3nc(Nc4ccccc4)nc(Nc4ccccc4)n3)o2)cc1Cl | 1% |
| COc1ccc(Nc2c3ccc(Cl)cc3nc3ccc(OC)cc23)cc1 | 14% |
| CCC(C)NC(=O)CN1CN(c2ccccc2)C2(CCN(C(=O)c3ccc(C(C)(C)C)cc3)CC2)C1=O (centres undefined) | -6% |
| COc1ccc(C2CCN(CCCCNC(=O)c3ccc(NC(=O)c4ccc(Cl)cc4)cc3)CC2)c(C)c1 | 22% |
| O=C(NCCc1ccccc1)c1cc(-c2cccnc2)cnc1NCC1CC1 | 3% |
| Cc1nccc2c(NC(=O)N[C@@H]3CCN(c4ncc(C(F)(F)F)cc4Br)C3)cccc12 | 21% |
| Nc1cccc(CNCc2cccc(-c3cccc(-c4nc5ccc(C(F)(F)F)cc5[nH]4)c3)c2)c1 | 8% |
| CC1CN=C(c2cccc(NC(=O)Nc3cccc(C4=NCC(C)N4)c3)c2)N1 (centres undefined) | 7% |
| COc1ccc(-c2ccc(CN(C)C3CCC(NC(=O)c4cc5ccccc5[nH]4)CC3)cc2)cn1 (centres undefined) | 31% |
| N#Cc1ccc(-c2ccc(C(=O)NC3CCN(CCN4CCC(c5cn(CCO)c6ccccc56)CC4)CC3)cc2)cc1 | 30% |
| COc1ccc(S(=O)(=O)Nc2cc(C)cc(Br)c2OC)cc1N1CCN(C(=O)C(Cl)(Cl)Cl)CC1 | 9% |
| CC(C)CNCc1ccc(-c2ccccc2CN(C(=O)NCCc2ccccc2)C2CCN(Cc3ccccc3)CC2)cc1 | 89% (active) |
| c1ccn2c(Sc3ncnc4sccc34)ncc2c1 | -14% |
| CC(Oc1ccc(NC(=O)c2cccs2)cc1)C(=O)c1ccc(Cl)cc1 (centres undefined) | -1% |
| Cc1cc(NCCC(=O)Nc2ccccc2)nc(NCCc2ccccc2)n1 | -8% |
| COc1ccc2nccc(N3CCN(CCNCc4ccc5c(n4)NC(=O)CO5)CC3)c2n1 | 10% |
| CN(C)C(=O)c1cc(CNCc2ccccc2)ccc1-c1cccc(CNCc2ccc(-c3ccccc3)cc2)c1 | 27% |
| COC(=O)c1cccc(CNCc2cccc(-c3cccc(-c4nc5ccc(C(F)(F)F)cc5[nH]4)c3)c2)c1 | 7% |
| CC[C@H](C)CNC(=O)c1cncc(-c2ccc(CNCCCc3ccccc3)cc2)c1 | 19% |
